Assay outcomes from PubChem.
An excerpt weighted towards active compounds, which were near 4.7% of everything screened.
ADAM17 inh – ADAM17 inhibition, QFRET primary screen; P78536; recombinant ADAM17, EDANS/DABCYL FRET peptide cleavage; inhibition, % at 6.95 µM; hit rate 0.83% among 370,000; AID 720648;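 active = inhibition above the mean of compounds lying between control limits plus 3 SD, set per campaign, cut at about 8.5% in these data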;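 note: 0% = DMSO-only wells as the low control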
Target sequence (P78536 215-824 limits assumed): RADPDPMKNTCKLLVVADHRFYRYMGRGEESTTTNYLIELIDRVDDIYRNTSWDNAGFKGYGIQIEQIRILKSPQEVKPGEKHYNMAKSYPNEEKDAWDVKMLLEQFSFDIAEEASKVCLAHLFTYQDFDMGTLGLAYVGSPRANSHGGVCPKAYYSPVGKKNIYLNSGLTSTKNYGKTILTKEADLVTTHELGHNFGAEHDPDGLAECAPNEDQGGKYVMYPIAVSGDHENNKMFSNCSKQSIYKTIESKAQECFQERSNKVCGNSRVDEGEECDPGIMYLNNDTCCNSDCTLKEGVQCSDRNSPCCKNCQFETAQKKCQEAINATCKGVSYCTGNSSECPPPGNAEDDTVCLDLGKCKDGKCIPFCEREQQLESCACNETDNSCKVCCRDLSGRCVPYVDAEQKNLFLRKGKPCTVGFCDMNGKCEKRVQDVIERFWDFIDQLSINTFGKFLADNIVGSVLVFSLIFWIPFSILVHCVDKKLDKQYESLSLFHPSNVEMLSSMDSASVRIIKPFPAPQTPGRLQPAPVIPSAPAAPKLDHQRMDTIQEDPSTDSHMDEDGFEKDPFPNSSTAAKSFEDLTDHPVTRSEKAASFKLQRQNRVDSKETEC
ADAM10 inh – inhibits human ADAM10. O14672. recombinant ADAM10, EDANS/DABCYL FRET peptide cleavage, 3 h. inhibition, % at 7 µM. hit rate 0.62% among 370,000. AID 720582;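 active = inhibition above a per-campaign cutoff equal to the mean of compounds falling between control-based bounds plus 3 SD, cut at about 20% in these data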;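 note: 0% = DMSO wells while the 100% control is not disclosed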
DSG3 Ab inh – blocks pemphigus antibody binding to human desmoglein-3 | P32926 | DSG3-coupled beads, scFv-anti-DSG3-GFP binding, flow cytometry; hits give low values | binding (percent of control), % at 10 µM | hit rate 0.48% among 310,000 | AID 588358;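 active = binding more than 3 SD below its plate's average and above zero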;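 note: hits lower antibody fragment binding to DSG3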
rCAG binder – binds r(CAG) RNA repeats. r(CAG) RNA repeat, TO-PRO-1 dye displacement fluorescence. inhibition, % at 3 µM. hit rate 1.3% among 370,000. AID 651821;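 active = inhibition above the plate cutoff, the mean of all test compounds on that plate plus 3 SD, cut at about 35% in these data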;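 note: 0% = DMSO alone and 100% = 100 µM mitoxantrone as full dye displacement; higher means more dye released from RNA so lower well fluorescence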
MPTP inh – inhibitors of mitochondrial permeability transition pore. inhibition, % at 10 µM. hit rate 1.4% among 360,000. AID 602449. isolated mouse mitochondria, Ca2+ swelling absorbance, 30 min;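 active = inhibition of 50% or more, scaled per plate between neutral and stimulator controls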;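 note: 0% = DMSO wells given calcium and 100% = 1 mM EGTA wells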
proKLK7 act – activates the human kallikrein-7 zymogen; P49862; purified proKLK7, EDANS-DABCYL substrate fluorescence; 100% is mature enzyme control, 0% vehicle; activation, % at 7 µM; hit rate 0.9% among 370,000; AID 652039;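 active = activation above the mean of all tested compounds plus 3 SD, computed per campaign excluding outliers beyond control limits, cut at about 13% in these data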
Active calls of the source: *.

`CC(=O)N1CCN(c2ccc(NC(=O)C(c3ccccc3)c3ccccc3)cc2)CC1` gave ADAM17 inh 8, ADAM10 inh 4, DSG3 Ab inh 38*, rCAG binder -6, MPTP inh 0 and proKLK7 act 0.
`COc1ccc(Cl)cc1NC(=O)CSc1nc(NS(=O)(=O)c2ccccc2)cc(=O)[nH]1` gave ADAM17 inh 0, ADAM10 inh 5, DSG3 Ab inh 109, rCAG binder 17, MPTP inh -1 and proKLK7 act 0.
O=C1c2ccccc2NC(c2ccccc2)N1NS(=O)(=O)c1ccccc1 (stereo not drawn) was read as ADAM17 inh -4, ADAM10 inh -14, DSG3 Ab inh 94, rCAG binder -3, MPTP inh 0 and proKLK7 act 2.
For O=S(=O)(c1ccc(C(F)(F)F)cc1)N1CCCc2nc(-c3ccccc3)ccc21 the results were ADAM17 inh 0, ADAM10 inh -3, rCAG binder 2 and proKLK7 act 0.
Screening CCCOc1cccc(C(=O)Nc2ccc(Br)cc2F)c1 returned ADAM17 inh 3, ADAM10 inh 4, DSG3 Ab inh 62*, rCAG binder 1, MPTP inh 2 and proKLK7 act 0.
`CCOC(=O)N1CCN(C(=O)C[C@@H]2C[C@@]3(C(=O)OCC)CCCC=C3N(Cc3ccc4c(c3)OCO4)C2=O)CC1` gave ADAM17 inh 0, ADAM10 inh 0, rCAG binder 0, MPTP inh 1 and proKLK7 act 0.
For COc1ccccc1S(=O)(=O)N(C)C[C@H]1Oc2ncc(Br)cc2C(=O)N([C@H](C)CO)C[C@H]1C the results were ADAM17 inh -6, ADAM10 inh -11, DSG3 Ab inh 101, rCAG binder 4, MPTP inh 0 and proKLK7 act 1.
For C/C=C\C=C/C(=O)Nc1cccc(C2=NOC3(C2)C[C@H](C(N)=O)N(C(=O)Cc2ccc([N+](=O)[O-])cc2)C3)c1 (stereo partly drawn) the results were ADAM17 inh 4, ADAM10 inh 12, DSG3 Ab inh 102, rCAG binder 9, MPTP inh -1 and proKLK7 act 1.
`O=c1oc2c(CN3CCCCC3)c(O)ccc2cc1-c1nc2ccccc2[nH]1` gave ADAM17 inh -74, ADAM10 inh -241, DSG3 Ab inh 106, rCAG binder -15, MPTP inh 1 and proKLK7 act 5.
`O=C(Nc1nc2ccc([N+](=O)[O-])cc2s1)c1c(F)cccc1F` gave ADAM17 inh 2, ADAM10 inh 4, DSG3 Ab inh 116, rCAG binder 2, MPTP inh 0 and proKLK7 act 1.
Screening COC(=O)c1ccc2nc(-c3ccccc3)c(Cc3ccccc3OC)n2c1 returned ADAM17 inh -1, ADAM10 inh -13, rCAG binder 15, MPTP inh 2 and proKLK7 act 0.
For CCN(CC)S(=O)(=O)c1ccc(-c2cn3ccccc3n2)cc1 the results were ADAM17 inh -261, ADAM10 inh inactive, DSG3 Ab inh 106, rCAG binder 4, MPTP inh 0 and proKLK7 act 11.
CCCc1cc(=O)n2[nH]c(C)cc2n1 was read as ADAM17 inh -3, ADAM10 inh -10, DSG3 Ab inh 83*, rCAG binder -1, MPTP inh 3 and proKLK7 act 1.
Screening O=c1c2c3nc4ccccc4nc3n(-c3ccc4c(c3)OCCO4)c2ncn1C1CCCC1 returned ADAM17 inh -10, ADAM10 inh -10, DSG3 Ab inh 66*, rCAG binder -1, MPTP inh -2 and proKLK7 act -1.
CC1CCCCC1NC(=O)COC(=O)c1c2c(nc3ccccc13)/C(=C\c1ccco1)CC2 (stereo not drawn) was read as ADAM17 inh -3, ADAM10 inh -16, DSG3 Ab inh 115, rCAG binder 54*, MPTP inh 3 and proKLK7 act 0.
CC(Oc1cc2oc(=O)c3c(c2cc1Cl)CCC3)C(=O)NCCCN1CCCC1=O (stereo not drawn) was read as ADAM17 inh -49, ADAM10 inh -165, DSG3 Ab inh 101, rCAG binder -5, MPTP inh -1 and proKLK7 act 0.
CC1CN(S(=O)(=O)c2ccc(C(=O)Nc3nccs3)cc2)CC(C)O1 (stereo not drawn) was read as ADAM17 inh -2, ADAM10 inh 3, DSG3 Ab inh 101, rCAG binder -1, MPTP inh 0 and proKLK7 act 0.
`Nc1cccc(C(=O)c2ccccc2C(=O)O)c1` gave ADAM17 inh 0, ADAM10 inh -4, DSG3 Ab inh 78*, rCAG binder 1, MPTP inh 0 and proKLK7 act 0.
Cc1nc(NNC(=O)c2ccc(Cl)cc2Cl)cc(-c2ccccc2)n1 was read as ADAM17 inh -4, ADAM10 inh -6, DSG3 Ab inh 71*, rCAG binder 7, MPTP inh -11 and proKLK7 act -1.
COc1ccc(C(C(=O)NC2CCCCC2)N(Cc2cccs2)C(=O)Cc2c[nH]c3ccccc23)cc1 (stereo not drawn) was read as ADAM17 inh 1, ADAM10 inh -8, DSG3 Ab inh 30*, rCAG binder 9, MPTP inh 9 and proKLK7 act 0.
For O=C(NCc1ccco1)C1CCCN(S(=O)(=O)c2ccccc2[N+](=O)[O-])C1 (stereo not drawn) the results were ADAM17 inh 1, ADAM10 inh -5, rCAG binder 1 and proKLK7 act 0.
`N#Cc1nc(-c2ccc(OCc3ccccc3)cc2)oc1N1CCC(C(N)=O)CC1` gave ADAM17 inh -31, ADAM10 inh -100, DSG3 Ab inh 66*, rCAG binder 3, MPTP inh 2 and proKLK7 act -1.
`C=CCn1c(O)c(C2=c3ccccc3=NC2=O)s/c1=N/c1nccs1` gave ADAM17 inh -1, ADAM10 inh -9, DSG3 Ab inh 81*, rCAG binder 13, MPTP inh 6 and proKLK7 act 0.
Screening CCC/C(C#Cc1ccsc1)=C1/c2ccccc2C(=O)N1c1ccccc1 returned ADAM17 inh 1, ADAM10 inh -4, DSG3 Ab inh 105, rCAG binder 0, MPTP inh 2 and proKLK7 act -4.
Screening COc1cc(/C=C(/C#N)c2nc3ccccc3[nH]2)ccc1OCc1ccc(C(=O)O)o1 returned ADAM17 inh -46, ADAM10 inh -112, DSG3 Ab inh 104, rCAG binder 40*, MPTP inh -1 and proKLK7 act -2.
`CCc1cc(=O)oc2c3c(cc(OCC(=O)Nc4cccnc4)c12)OC(C)(C)CC3` gave ADAM17 inh -77, ADAM10 inh -297, DSG3 Ab inh 102, rCAG binder 3, MPTP inh 1 and proKLK7 act -5.
`Cc1ccc(S(=O)(=O)N2CCCCC2CCNC(=O)C(=O)NCc2cccnc2)cc1` (stereo not drawn) gave ADAM17 inh -3, ADAM10 inh -1, DSG3 Ab inh 105, rCAG binder -5, MPTP inh -1 and proKLK7 act 0.
Screening COc1ccc(N2CC(C(=O)Nc3ccc(S(=O)(=O)N4CCCC4)cc3)CC2=O)cc1 (stereo not drawn) returned ADAM17 inh 1, ADAM10 inh 6, DSG3 Ab inh 31*, rCAG binder 5, MPTP inh 0 and proKLK7 act 0.
For CC(=O)Nc1ccc(S(=O)(=O)NCc2ccc3c(c2)cc(C)n3C)cc1 the results were ADAM17 inh -1, ADAM10 inh -19, DSG3 Ab inh 80*, rCAG binder 23, MPTP inh 3 and proKLK7 act -2.
Cc1nc2c(-c3ccccc3)cnn2c(N)c1-c1ccccc1 was read as ADAM17 inh -72, ADAM10 inh -139, DSG3 Ab inh 88, rCAG binder 5, MPTP inh -1 and proKLK7 act -6.
